The structures appear in SMILES notation. Screen size: about 2,200 compounds; about 1,500 (68%) were called active. So high a share suggests a set chosen from earlier hits. Only a sample is shown. Unmarked numbers belong to inactive results. Rule as the data show it: active = inhibition above about 23%; inactive = the rest.

In the assay the target is Perilipin-5 (Homo sapiens) + 1-acylglycerol-3-phosphate O-acyltransferase ABHD5 (Homo sapiens) (UniProt Q00G26+Q8WTS1). Kind of assay: blockers of ABHD5 binding to perilipin-5 – biochemical, luminescence, confirmation (AID 651612).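 Also: 0% = DMSO vehicle wells.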 The note with it: biochemical ABHD5-PLIN5 interaction, at 4 µM, stronger effect = higher value.
Chain of Perilipin-5 (Homo sapiens) + 1-acylglycerol-3-phosphate O-acyltransferase ABHD5 (Homo sapiens) (Q00G26 whole entry, looked up): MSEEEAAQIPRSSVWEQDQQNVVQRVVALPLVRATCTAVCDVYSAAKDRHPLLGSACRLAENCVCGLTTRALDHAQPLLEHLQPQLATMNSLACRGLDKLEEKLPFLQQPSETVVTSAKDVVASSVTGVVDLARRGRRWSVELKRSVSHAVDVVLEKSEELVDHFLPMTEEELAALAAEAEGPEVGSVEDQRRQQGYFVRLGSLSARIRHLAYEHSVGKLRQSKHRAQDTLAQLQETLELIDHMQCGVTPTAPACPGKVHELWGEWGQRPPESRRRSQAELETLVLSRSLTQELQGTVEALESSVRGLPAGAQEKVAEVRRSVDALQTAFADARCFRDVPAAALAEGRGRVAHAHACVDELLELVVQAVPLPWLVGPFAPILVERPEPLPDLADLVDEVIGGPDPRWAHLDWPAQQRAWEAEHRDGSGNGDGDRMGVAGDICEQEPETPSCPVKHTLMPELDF
Chain of Perilipin-5 (Homo sapiens) + 1-acylglycerol-3-phosphate O-acyltransferase ABHD5 (Homo sapiens) (Q8WTS1 whole entry, looked up): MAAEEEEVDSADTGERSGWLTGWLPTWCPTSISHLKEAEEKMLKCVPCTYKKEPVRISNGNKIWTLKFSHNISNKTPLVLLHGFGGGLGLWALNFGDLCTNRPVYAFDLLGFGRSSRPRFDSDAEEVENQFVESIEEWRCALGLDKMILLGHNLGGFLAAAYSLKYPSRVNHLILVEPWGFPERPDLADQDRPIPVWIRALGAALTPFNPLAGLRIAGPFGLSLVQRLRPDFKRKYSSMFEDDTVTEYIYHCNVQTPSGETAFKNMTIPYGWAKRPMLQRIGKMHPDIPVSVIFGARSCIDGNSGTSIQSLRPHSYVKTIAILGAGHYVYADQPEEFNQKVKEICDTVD
The term inhibition denotes the relative decrease from the control value, in per cent. As for `C=C1C(=O)[C@]23C[C@H]1CCC2[C@@]1(C)C(C[C@@H]3O)[C@](C)(C(=O)O)CC[C@@H]1O` (stereo partly specified), the inhibition is 34.6% (active). For the molecule `O=C1C=C(c2ccc(Cl)cc2)C(=O)N1Nc1ccccc1`, the inhibition is 102% (active). For the molecule `O=C(N/N=C/C=C/c1ccco1)c1cccs1`, the inhibition was 40.2% (active). For the molecule `N#Cc1ccc(C(C(=O)NCc2ccccc2)n2c(=O)c(-c3ccco3)nc3ccccc32)cc1` (stereo unspecified), the inhibition is 91.9% (active). As to `COc1ccccc1C1/C(=C(/O)c2ccc(C)cc2)C(=O)C(=O)N1Cc1ccco1` (stereo unspecified), the inhibition is 2.17%. With `Cn1sc(=O)c2cc(S(=O)(=O)NC3CC3)ccc21` the figure was 34.2% (active); with `CC1Cc2ccccc2N1CC(=O)Nc1ccc(S(N)(=O)=O)cc1` (stereo unspecified), 7.58%; with `Cc1cccc(C)c1NC(=O)C(Cl)C(=O)c1ccccc1` (stereo unspecified), 68.9% (active).

Consider `Cc1[nH]c(=O)c(C(=O)/C=C/c2ccccc2)c2c1CCCC2`, for which the inhibition was 56.5% (active). As for `CCN(CCCNC(=O)c1ccc2c(c1)NC(=O)CN2C)c1cccc(C)c1`, the inhibition is 50.9% (active). As to `Cc1cccc(NC(=O)c2ccc3nsnc3c2)c1C`, the inhibition is 2.22%. With `c1ccc(CCC2=NCCn3cccc32)cc1` the figure was 28.8% (active). For `Cc1cccc(C=CC(=O)c2ccc(Cl)cc2)c1` the value was 84.9% (active); for `O=C(O)c1ccc2c(c1)C(=O)N(c1ccc(/C=C/C(=O)c3ccccc3)cc1)C2=O`, 94.7% (active); for `Cc1cccc(C)c1NC(=O)C(c1ccc(C(F)(F)F)cc1)n1c(=O)c(-c2ccco2)nc2ccccc21` (stereo unspecified), 80.6% (active). For `COc1cccc2sc(N(CCCN(C)C)C(=O)C(c3ccccc3)c3ccccc3)nc12` the value was 18.3%; for `O=C1/C(=C\c2ccc([N+](=O)[O-])cc2)CS(=O)(=O)C/C1=C/c1ccc([N+](=O)[O-])cc1`, 103% (active). Regarding `CCC(C(=O)OCCN(CC)CC)c1ccccc1` (stereo unspecified), the inhibition was 79.4% (active). In the case of `Cc1cc(C)c(NC(=O)C[N+](C)(C)CC(O)COc2cccc3ccccc23)c(C)c1` (stereo unspecified), the inhibition was 22.2% (active). As to `COC(=O)c1cnn2c(C(F)(F)F)cc(-c3ccco3)nc12`, the inhibition is 14%. For `Cc1cccc(CS(=O)(=O)c2ncc(Cl)c(C(=O)Nc3ccc(F)cc3)n2)c1` the value was 82.7% (active).

On to `COC(=O)/C=C\C(=O)Nc1cccc([N+](=O)[O-])c1`, for which the inhibition is 83.5% (active). On to `CSc1nnc(NC(=O)c2nc(S(=O)(=O)Cc3ccc(C)cc3)ncc2Cl)s1`, for which the inhibition was 79.6% (active). Regarding `O=C(c1cccnc1)N(c1cc2sc(=O)oc2c2ccccc12)S(=O)(=O)c1ccccc1`, the inhibition is -3.41%.

With `CC1(Oc2ccccc2-c2ccno2)CCN(Cc2ccc(-c3ccccc3)o2)C1` (stereo unspecified), the inhibition is 16.2%. On to `O=c1[nH][nH]c2c1[C@H](c1ccc(Cl)cc1)O[C@H](CCc1ccccc1)C2`, for which the inhibition was 2.53%. For `Cc1ccc2nc(-c3ccco3)c(Cc3cccc(Cl)c3)n2c1` the value was 26.5% (active); for `C=C(C)C(=O)O[C@H]1C/C(C)=C\C(=O)/C=C(\C)[C@H](O)[C@@H]2OC(=O)C(=C)[C@@H]21`, 45.7% (active); for `COc1ccc2c(c1OC)C(=O)OC2Nc1nc(-c2ccccc2)cs1` (stereo unspecified), 61.3% (active).

As for `CCCCOC(=O)CNc1nnc(SCC(=O)OCC)[nH]c1=O`, the inhibition was 69.3% (active).

Turning to `COc1ccc(-c2cc(C(F)(F)F)nc(S(C)(=O)=O)n2)cc1OC`, the inhibition was 52.6% (active). As for `NC(=O)c1nsc(C(=O)N(CC(=O)NCc2ccc(F)cc2)Cc2ccco2)c1N`, the inhibition is 4.49%.

With `CCN1CCC(O)(/C=C/c2ccc(C)cc2)C(C(=O)/C=C/c2ccc(C)cc2)C1` (stereo unspecified), the inhibition was 90.5% (active). As for `O=C1C(Cl)=C(Oc2ccccc2)C(=O)c2ccccc21`, the inhibition was 85.3% (active). Regarding `O=c1[nH]c(/C=C\c2cccc(C(F)(F)F)c2)nc(O)c1[N+](=O)[O-]`, the inhibition was 83.9% (active). Turning to `COc1ccc2sc(-c3ccccc3OC)c(-c3ccc(OCCN4CCCC4)cc3)c2c1`, the inhibition was 15.5%.

Take `OC(CNCC1CCCO1)Cn1c2ccc(Br)cc2c2cc(Br)ccc21` (stereo unspecified): the inhibition is 12.6%. As to `C[C@@H](CN1CCC[C@H]1CN1C(N)=NC[C@@H]1Cc1ccccc1)N1C[C@@H](Cc2ccccc2)N(CCCC2CCCC2)C1=N`, the inhibition is 11.3%. Turning to `COc1ccc(N/C=C(\C2OC(=O)c3ccccc32)[N+](=O)[O-])cc1` (stereo unspecified), the inhibition is 9.16%.

On to `CC1(C(=O)NCc2cccc3ccccc23)CCN1Cc1ccc(-c2ccccc2)o1` (stereo unspecified), for which the inhibition was 16.1%. Take `COc1ccc(CNC(=O)/C(C#N)=C/c2cccc(OC)c2OC)cc1`: the inhibition was 56.6% (active). `Cc1ccc(NC(=O)Cn2sc3ccccc3c2=O)cc1`: the inhibition is 74% (active). Regarding `Cc1cccc(NC(=O)c2nc(S(=O)(=O)Cc3ccccc3)ncc2Cl)c1`, the inhibition is 90.7% (active). Consider `O=[N+]([O-])/C=C/c1ccc2c(ccn2Cc2ccccc2)c1`, for which the inhibition was 103% (active). As to `Cc1ccn(C(CC(=O)c2ccc(Br)cc2)C(=O)O)n1` (stereo unspecified), the inhibition is 6%.

As for `O=C1C=CC(=O)N1c1ccc(N2CCCCC2)cc1`, the inhibition was 36.2% (active). With `COCCN(CCOC)c1nc(N)c2c(N)nc3c(c2c1C#N)CC(=O)N3Cc1ccc(Cl)cc1`, the inhibition was 32.1% (active). With `CCn1c(SC)nc(O)c(C(c2ccc(OC)c(O)c2)c2c(O)nc(SC)n(CC)c2=O)c1=O` the figure was 62% (active). In the case of `Cc1cc(C)nc(S/C=C/C(=O)c2ccccc2)n1`, the inhibition is 96.8% (active).

`CC1=CC(C)(C)Nc2ccc(OC(=O)C(Cc3ccccc3)N3C(=O)C4CCCCC4C3=O)cc21` (stereo unspecified): the inhibition was -3.56%. Consider `Cc1nnnn1/C(=C\c1ccccc1)C(=O)OCC(=O)N1CC2(C)CC1CC(C)(C)C2` (stereo unspecified), for which the inhibition was 54.9% (active). On to `Cc1cc2c(c(=O)n1Cc1ccco1)C(c1ccccc1)C(C#N)=C(N)O2` (stereo unspecified), for which the inhibition is 19%. For the molecule `CC1(C)CCSC(/C=C/c2ccccc2)=N1`, the inhibition is 77.3% (active).

As to `CCCOc1ccc(C(=O)C(CCC(CNCC)C(=O)c2ccc(OCCC)cc2)CNCC)cc1` (stereo unspecified), the inhibition is 19.7%. In the case of `CC1=CC(C)(C)Nc2ccc(OC(=O)CN3C(=O)C4CCCCC4C3=O)cc21` (stereo unspecified), the inhibition was 83.2% (active). Turning to `Cc1csc(NC(=O)NC2(C(F)(F)F)Oc3ccccc3O2)n1`, the inhibition was 92.4% (active).

`CC(=O)Nc1ccc(C=CC(=O)c2ccc([N+](=O)[O-])cc2)cc1`: the inhibition was 84.1% (active). Regarding `COc1ccc(C(C[N+](=O)[O-])n2nc(C)cc2C)cc1` (stereo unspecified), the inhibition was 62.2% (active). With `Cc1ccc(NC(=O)c2cc(-c3ccc(C)o3)nc3ccccc23)nc1` the figure was 24% (active).

As for `CCOC(=O)C(=Cc1ccccc1)C(=O)c1ccccc1`, the inhibition is 98.5% (active). `Cc1cccc(C)c1NC(=O)C(c1cccc2ccccc12)n1c(=O)c(-c2ccco2)nc2ccccc21` (stereo unspecified): the inhibition was 53% (active).

`O=C1/C(=C\c2ccc(O)cc2)CCC1CNc1ccc(Cl)cc1` (stereo unspecified): the inhibition was 25.6% (active). Take `COc1ccc(/C=C/C(=O)c2ccc(NS(=O)(=O)c3ccc(C)cc3)cc2)cc1O`: the inhibition was 55.4% (active).

`O=C(/C(=C/c1cccc(Cl)c1)c1nc2ccccc2[nH]1)c1ccccc1`: the inhibition is 98.9% (active).

Consider `Cc1nc2sc(C(c3ccco3)N3CCOCC3)c(O)n2n1` (stereo unspecified), for which the inhibition is 5.85%.

On to `CN(C)CCCNC(=O)/C=C/c1ccc(OCc2c(F)cccc2Cl)cc1`, for which the inhibition is 10.8%.

Take `Cc1cc(-c2n[nH]c(=S)n2/N=C/C(Br)=C/c2ccccc2)n[nH]1`: the inhibition was 63% (active). Regarding `Cc1ccc(CS(=O)(=O)c2ncc(Cl)c(C(=O)Nc3nnc(C)s3)n2)cc1`, the inhibition was 79.9% (active). For `O=C(Nc1ccccc1)c1nnsc1S(=O)(=O)c1ccc(Cl)cc1` the value was 64.1% (active).

`O=C(NC1CCCCC1)C(c1cc2ccccc2o1)n1c(=O)c(-c2ccco2)nc2ccccc21` (stereo unspecified): the inhibition is 80.4% (active).

Take `N#Cc1ccccc1S(=O)(=O)N1CCN(Cc2c(O)ccc3ccccc23)CC1`: the inhibition was 53% (active).

Regarding `O=C(/C=C(O)/C=C/c1ccc(O)cc1)/C=C/c1ccc(O)cc1`, the inhibition is 63.4% (active).

Turning to `O=C(NNc1ccccn1)c1ccc(Cl)nc1`, the inhibition is 2.34%. For the molecule `COc1ccccc1-n1nnnc1S(=O)(=O)Cc1ccc(Cl)cc1`, the inhibition was 49.7% (active). As to `COC(C/C=C/C(=O)[C@@H](C)OCc1ccccc1)OC`, the inhibition is 41.6% (active). `CC(=O)N(c1ccc2oc(=O)sc2c1)S(=O)(=O)c1ccc(C)cc1`: the inhibition is -52.7%. In the case of `O=C(/C=C/c1ccc(Cl)c([N+](=O)[O-])c1)c1ccc(O)cc1`, the inhibition was 90.2% (active). With `O=C(NNc1c2ccccc2nc2ccccc12)c1cc2ccccc2cc1O` the figure was 35.2% (active); with `Cc1c(CCOC(=O)CC23CC4CC(CC(C)(C4)C2)C3)sc[n+]1Cc1ccc([N+](=O)[O-])cc1`, 16.8%. As for `CCc1ccc(NC(=O)CSc2nnc(-c3cnccn3)n2Cc2ccco2)cc1`, the inhibition was 19.6%. For `O=C(/C=C/c1ccc(Cl)cc1Cl)c1cccnc1` the value was 98.6% (active).

These data come from PubChem BioAssay AID651612 (The Scripps Research Institute Molecular Screening Center, 2012).
